The supplement of paper PMC10849652
About 7,900 targets were measured; listed, in parts, are those with a hit and a random draw of the rest. About 0.6% of all pairs of compound and target were hits.

Compound: Cc1nc(Nc2n[nH]c3c2CN(C(=O)N[C@H](CN(C)C)c2ccccc2)C3(C)C)c2sccc2n1
Assay: log2 fold change, soluble protein after heating vs DMSO (PISA); higher = thermal stabilisation; K562 cells, 10 uM, 30 min; active = over 0.2 and 3.5 SD of the protein, either way, in both replicates (recomputed)
Method in brief: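 Thermal stability values are relative to control samples and come from duplicates. They are expressed as log2 fold changes. For measurement, K562 cells (2×10^6 cells/mL) received 10 μM compound for 30 min, and aliquots were heated for 3 min over 48°C-58°C, pooled, and extracted at 4°C in PBS with 0.5% NP-40. Soluble protein, the supernatant after 21,000xg for 90 min, was quantified by TMTpro 16plex LC-MS/MS with equalised channel sums.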

Sequence of UniProt P15291 (P15291 whole entry, looked up): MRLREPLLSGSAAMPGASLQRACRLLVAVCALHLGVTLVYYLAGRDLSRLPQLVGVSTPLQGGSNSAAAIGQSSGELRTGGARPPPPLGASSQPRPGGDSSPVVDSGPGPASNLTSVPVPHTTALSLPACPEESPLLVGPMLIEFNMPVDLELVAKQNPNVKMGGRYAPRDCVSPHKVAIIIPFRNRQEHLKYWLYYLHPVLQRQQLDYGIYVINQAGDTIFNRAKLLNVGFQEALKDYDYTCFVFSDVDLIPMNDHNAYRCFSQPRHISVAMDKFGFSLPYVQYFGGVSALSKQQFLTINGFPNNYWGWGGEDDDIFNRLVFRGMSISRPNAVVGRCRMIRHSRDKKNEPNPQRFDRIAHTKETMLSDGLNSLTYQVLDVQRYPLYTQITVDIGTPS
Sequence of UniProt Q5T9A4 (Q5T9A4 whole entry, looked up): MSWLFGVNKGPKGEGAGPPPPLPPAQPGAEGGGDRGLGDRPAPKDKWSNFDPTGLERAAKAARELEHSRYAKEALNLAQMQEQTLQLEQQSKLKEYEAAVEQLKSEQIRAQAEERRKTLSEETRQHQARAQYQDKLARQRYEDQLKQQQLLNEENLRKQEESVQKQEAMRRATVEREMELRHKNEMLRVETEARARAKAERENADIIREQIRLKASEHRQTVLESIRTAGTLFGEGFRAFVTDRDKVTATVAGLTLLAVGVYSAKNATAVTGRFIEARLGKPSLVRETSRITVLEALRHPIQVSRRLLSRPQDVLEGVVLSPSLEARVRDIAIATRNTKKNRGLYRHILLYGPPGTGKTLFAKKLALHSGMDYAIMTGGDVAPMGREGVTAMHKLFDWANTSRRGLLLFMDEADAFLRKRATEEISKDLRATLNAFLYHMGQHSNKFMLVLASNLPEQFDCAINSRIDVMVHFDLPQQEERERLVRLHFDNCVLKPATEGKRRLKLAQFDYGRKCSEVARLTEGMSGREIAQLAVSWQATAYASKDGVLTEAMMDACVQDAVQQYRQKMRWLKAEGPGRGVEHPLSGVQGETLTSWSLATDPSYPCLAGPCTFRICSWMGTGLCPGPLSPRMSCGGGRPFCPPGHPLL
Sequence of UniProt Q9NP58 (Q9NP58 whole entry, looked up): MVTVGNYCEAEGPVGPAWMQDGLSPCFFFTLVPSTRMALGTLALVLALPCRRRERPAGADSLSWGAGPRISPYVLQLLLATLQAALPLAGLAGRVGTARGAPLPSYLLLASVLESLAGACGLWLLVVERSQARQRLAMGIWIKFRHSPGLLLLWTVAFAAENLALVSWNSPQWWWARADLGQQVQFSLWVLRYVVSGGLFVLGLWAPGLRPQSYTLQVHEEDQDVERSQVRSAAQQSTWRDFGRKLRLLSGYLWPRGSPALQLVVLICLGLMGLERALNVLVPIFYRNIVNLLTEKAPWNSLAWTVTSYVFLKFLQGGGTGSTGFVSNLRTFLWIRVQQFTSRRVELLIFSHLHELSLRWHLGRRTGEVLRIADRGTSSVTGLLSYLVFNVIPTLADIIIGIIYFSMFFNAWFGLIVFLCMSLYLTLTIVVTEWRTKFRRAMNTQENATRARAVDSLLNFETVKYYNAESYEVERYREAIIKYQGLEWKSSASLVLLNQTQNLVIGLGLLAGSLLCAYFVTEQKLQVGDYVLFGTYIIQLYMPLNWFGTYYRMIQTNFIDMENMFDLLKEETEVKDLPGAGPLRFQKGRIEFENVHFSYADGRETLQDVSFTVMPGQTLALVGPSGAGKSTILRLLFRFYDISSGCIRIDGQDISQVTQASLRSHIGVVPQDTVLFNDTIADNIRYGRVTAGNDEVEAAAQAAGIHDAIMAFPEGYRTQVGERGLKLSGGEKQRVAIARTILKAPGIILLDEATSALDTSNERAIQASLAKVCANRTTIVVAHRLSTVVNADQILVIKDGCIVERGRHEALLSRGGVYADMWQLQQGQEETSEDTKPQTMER
Sequence of UniProt Q9NRZ7 (Q9NRZ7 whole entry, looked up): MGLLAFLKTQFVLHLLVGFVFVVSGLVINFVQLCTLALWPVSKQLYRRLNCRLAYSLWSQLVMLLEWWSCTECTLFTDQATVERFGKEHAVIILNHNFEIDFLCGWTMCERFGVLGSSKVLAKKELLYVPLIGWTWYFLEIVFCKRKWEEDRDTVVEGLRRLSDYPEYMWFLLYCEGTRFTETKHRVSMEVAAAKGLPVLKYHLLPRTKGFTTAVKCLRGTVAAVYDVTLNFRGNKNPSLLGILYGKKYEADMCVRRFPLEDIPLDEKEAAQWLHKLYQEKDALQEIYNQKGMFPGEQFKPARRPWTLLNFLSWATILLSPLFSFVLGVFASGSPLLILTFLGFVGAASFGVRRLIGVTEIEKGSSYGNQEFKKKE
Sequence of UniProt P54886 (P54886 whole entry, looked up): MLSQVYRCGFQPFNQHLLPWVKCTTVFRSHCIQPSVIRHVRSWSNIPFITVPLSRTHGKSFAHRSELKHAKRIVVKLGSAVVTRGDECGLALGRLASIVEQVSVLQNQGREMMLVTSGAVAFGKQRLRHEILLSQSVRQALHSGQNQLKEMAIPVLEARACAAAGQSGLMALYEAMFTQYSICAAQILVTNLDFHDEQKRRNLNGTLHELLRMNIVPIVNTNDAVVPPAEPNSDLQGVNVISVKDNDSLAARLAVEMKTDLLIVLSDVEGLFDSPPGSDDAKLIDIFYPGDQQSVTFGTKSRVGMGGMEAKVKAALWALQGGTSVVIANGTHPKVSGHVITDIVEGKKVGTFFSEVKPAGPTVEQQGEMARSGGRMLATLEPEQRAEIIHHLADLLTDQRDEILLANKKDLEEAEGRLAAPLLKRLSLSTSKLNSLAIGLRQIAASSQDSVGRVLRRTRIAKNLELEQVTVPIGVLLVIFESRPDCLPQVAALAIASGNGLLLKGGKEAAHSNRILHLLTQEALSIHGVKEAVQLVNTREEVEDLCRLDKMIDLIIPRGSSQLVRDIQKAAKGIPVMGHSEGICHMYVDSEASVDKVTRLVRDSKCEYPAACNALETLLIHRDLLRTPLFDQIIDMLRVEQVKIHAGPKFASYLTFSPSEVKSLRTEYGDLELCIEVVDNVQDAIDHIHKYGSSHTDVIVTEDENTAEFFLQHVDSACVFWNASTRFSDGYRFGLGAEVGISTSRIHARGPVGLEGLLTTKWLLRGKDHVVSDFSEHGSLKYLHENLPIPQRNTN
Sequence of UniProt Q9UHQ4 (Q9UHQ4 whole entry, looked up): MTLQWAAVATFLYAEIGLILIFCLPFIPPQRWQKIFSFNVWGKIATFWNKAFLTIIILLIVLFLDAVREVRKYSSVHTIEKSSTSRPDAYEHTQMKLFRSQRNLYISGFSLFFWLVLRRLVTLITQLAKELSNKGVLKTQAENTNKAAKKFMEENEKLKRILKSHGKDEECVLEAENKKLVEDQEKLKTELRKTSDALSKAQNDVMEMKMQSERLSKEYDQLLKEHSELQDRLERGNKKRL
Sequence of UniProt Q8NHH9 (Q8NHH9 whole entry, looked up): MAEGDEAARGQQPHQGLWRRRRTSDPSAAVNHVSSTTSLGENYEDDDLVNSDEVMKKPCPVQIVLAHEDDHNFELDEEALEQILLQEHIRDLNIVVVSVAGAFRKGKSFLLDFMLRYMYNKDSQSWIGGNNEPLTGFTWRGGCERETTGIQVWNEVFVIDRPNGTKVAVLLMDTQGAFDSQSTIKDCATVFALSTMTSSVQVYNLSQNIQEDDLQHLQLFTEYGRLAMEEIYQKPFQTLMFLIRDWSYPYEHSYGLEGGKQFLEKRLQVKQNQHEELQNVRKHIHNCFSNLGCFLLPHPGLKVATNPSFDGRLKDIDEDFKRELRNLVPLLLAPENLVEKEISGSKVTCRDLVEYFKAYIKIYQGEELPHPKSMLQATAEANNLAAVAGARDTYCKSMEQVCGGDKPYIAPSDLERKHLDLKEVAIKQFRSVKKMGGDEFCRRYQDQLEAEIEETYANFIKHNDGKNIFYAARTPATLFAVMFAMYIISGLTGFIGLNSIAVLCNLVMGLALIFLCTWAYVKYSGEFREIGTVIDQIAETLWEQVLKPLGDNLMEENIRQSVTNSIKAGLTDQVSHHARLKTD
Sequence of UniProt Q02252 (Q02252 whole entry, looked up): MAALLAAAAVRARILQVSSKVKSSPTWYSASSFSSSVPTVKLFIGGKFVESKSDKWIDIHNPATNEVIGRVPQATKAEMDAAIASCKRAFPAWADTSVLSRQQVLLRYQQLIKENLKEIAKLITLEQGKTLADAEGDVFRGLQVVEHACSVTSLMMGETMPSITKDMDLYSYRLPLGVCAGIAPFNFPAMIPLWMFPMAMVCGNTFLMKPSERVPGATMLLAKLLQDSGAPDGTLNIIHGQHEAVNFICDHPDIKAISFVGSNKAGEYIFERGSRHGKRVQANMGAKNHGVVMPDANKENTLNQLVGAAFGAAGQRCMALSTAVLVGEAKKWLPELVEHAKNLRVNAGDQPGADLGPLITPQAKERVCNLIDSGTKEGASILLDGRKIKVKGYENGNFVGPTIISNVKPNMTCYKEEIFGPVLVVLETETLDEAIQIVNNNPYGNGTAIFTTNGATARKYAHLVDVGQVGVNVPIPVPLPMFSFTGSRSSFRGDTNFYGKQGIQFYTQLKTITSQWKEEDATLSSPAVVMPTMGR
Sequence of UniProt Q9NUQ2 (Q9NUQ2 whole entry, looked up): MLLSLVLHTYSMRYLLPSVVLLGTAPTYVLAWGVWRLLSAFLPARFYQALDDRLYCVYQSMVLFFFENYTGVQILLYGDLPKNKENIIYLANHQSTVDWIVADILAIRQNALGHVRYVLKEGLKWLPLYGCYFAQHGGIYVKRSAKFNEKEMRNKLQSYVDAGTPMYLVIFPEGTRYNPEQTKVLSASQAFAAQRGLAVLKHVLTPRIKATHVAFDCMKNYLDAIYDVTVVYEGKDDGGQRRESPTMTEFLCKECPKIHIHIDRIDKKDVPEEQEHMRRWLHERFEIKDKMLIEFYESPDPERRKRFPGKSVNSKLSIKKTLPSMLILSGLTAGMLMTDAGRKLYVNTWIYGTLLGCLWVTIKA
Sequence of UniProt P53680 (P53680 whole entry, looked up): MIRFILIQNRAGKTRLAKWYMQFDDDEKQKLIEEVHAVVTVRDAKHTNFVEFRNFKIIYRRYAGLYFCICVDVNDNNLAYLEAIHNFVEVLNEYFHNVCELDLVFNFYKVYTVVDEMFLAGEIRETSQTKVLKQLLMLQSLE

log2 fold change, inactive:
BZW2 (UniProt Q9Y6E2) -0.04
ALDH6A1 (UniProt Q02252) 0.018
ATAD3B (UniProt Q5T9A4) -0.039
ASNS (UniProt P08243) 0.021
ALG11 (UniProt Q2TAA5) -0.037
AGPAT5 (UniProt Q9NUQ2) 0.04
ALDH9A1 isoform 3 (UniProt P49189) -0.019
ARL2BP (UniProt Q9Y2Y0) -0.086
ASH2L (UniProt Q9UBL3) -0.041
ACO2 (UniProt Q99798) 0.013
APOB (UniProt P04114) 0.013
AMFR (UniProt Q9UKV5) -0.016
AKT2 (UniProt P31751) -0.144
BCAP29 isoform 2 (UniProt Q9UHQ4) 0.035
ADD3 (UniProt Q9UEY8) -0.004
ATP6V0A1 isoform 3 (UniProt Q93050) -0.029
BCCIP isoform 2 (UniProt Q9P287) -0.029
BRD4 (UniProt O60885) 0.017
ATL2 (UniProt Q8NHH9) -0.008
BRIX1 (UniProt Q8TDN6) -0.077
ACBD6 (UniProt Q9BR61) -0.085
ABCB6 (UniProt Q9NP58) 0.032
ATG4B isoform 2 (UniProt Q9Y4P1) -0.035
ALDH18A1 (UniProt P54886) -0.15
AGPAT3 isoform 3 (UniProt Q9NRZ7) 0.004
ANKZF1 (UniProt Q9H8Y5) -0.29
AK6 (UniProt Q9Y3D8) -0.143
AP2S1 (UniProt P53680) -0.009
ACADVL isoform 3 (UniProt P49748) 0.02
ATP5ME (UniProt P56385) 0.008
B4GALT1 (UniProt P15291) -0.025
ALKBH5 (UniProt Q6P6C2) -0.025
ATP12A isoform 2 (UniProt P54707) -0.007
ABHD16A (UniProt O95870) 0.055
BAP1 (UniProt Q92560) 0.053
ARMC8 (UniProt Q8IUR7) 0.038
